Among all 360,000 compounds or so, about 3,800 (1.1%) were called active. The entries come from a sample that favours actives as a whole. Values without a mark were called inactive.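 The calls were made as follows: active = compounds causing at least 50% loss of cell viability in the single-dose screen, relative to plate controls; inactive = the rest.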

The test in a line: viability loss with TRAIL in NB7+C8 cells, primary screen, TRAIL sensitizer project, cell-based, ATPlite luminescence (AID 624354). The settings on record: at 10 µM, stronger effect = higher value.
For the molecule `O=C(CN1CCc2cc3c(cc2C1)OCCCO3)Nc1ccccc1`, the inhibition (viability loss, TRAIL sensitization) was -22%. The same measure for `Cn1c(=O)c2c(ncn2CC(COCc2ccccc2Cl)OCc2ccccc2Cl)n(C)c1=O` (configuration not stated): -6.46%; for `O=C(Cc1nc2ccccc2[nH]c1=O)c1ccc(Cl)cc1`: 60.2% (active). With `C[C@@H]1CN([C@H](C)CO)C(=O)CCCn2cc(nn2)CO[C@H]1CN(C)S(=O)(=O)c1ccc(Oc2ccccc2)nc1`, the inhibition (viability loss, TRAIL sensitization) is 2.33%. As to `COc1cccc(-n2c(=O)c3c(C)c(C(=O)N(C)C)sc3n(CC(=O)NCCc3ccc(OC)c(OC)c3)c2=O)c1`, the inhibition (viability loss, TRAIL sensitization) was -6.94%. Under `CCc1c(C)c2ccc(OC3CCCCC3=O)cc2oc1=O` (configuration not stated) stands -0.131%. With `CCOc1ccc(NC(=O)N(CCC(C)C)C(C)c2ccco2)cc1` (configuration not stated), the inhibition (viability loss, TRAIL sensitization) was -2%.

Consider `Cc1nc(-c2ccc(NC(=O)c3cccs3)cc2)cs1`, for which the inhibition (viability loss, TRAIL sensitization) is 81% (active). As to `COc1ccc2occ(C(=O)c3ccc(N=C(C)N(C)C)cc3)c2c1`, the inhibition (viability loss, TRAIL sensitization) is 10.5%. The same measure for `CCOc1cc(N2CCOCC2)c(OCC)cc1NC(=O)COc1cccc2cccnc12`: 53.6% (active).

On to `Cc1ccc(NC(=O)c2oc3ccccc3c2C)c([N+](=O)[O-])c1`, for which the inhibition (viability loss, TRAIL sensitization) was 3.18%. With `Cc1cc(C)n2nc(C(=O)OCC(=O)N(C)CC(=O)Nc3ccc(F)cc3)nc2n1`, the inhibition (viability loss, TRAIL sensitization) is 2.14%.

Take `CCOc1ccc(CCNC(=O)COC(=O)CCS(=O)(=O)c2ccc(C)cc2)cc1OCC`: the inhibition (viability loss, TRAIL sensitization) is 6.55%. The same measure for `CC[C@H](C)[C@@H](C(=O)N1CCNCC1)n1cc([C@@H](N)Cc2ccc(O)cc2)nn1`: -6.33%.

Take `Cc1ccc(OCCCC(=O)Nc2ccc3c(c2)OCCO3)cc1`: the inhibition (viability loss, TRAIL sensitization) was -4.22%. The same measure for `Fc1ccc(/C=N/Nc2nc(-c3cccnc3)nc3ccccc23)cc1`: 50.2% (active); for `COC(=O)CCSc1nccn1Cc1ccccc1`: -2.49%; for `CCOC(=O)CCc1c(C)c2ccc(OCc3nn[nH]n3)c(C)c2oc1=O`: -5.29%. Under `OC(CNCc1ccc(Cl)c(Cl)c1)c1ccccc1` (configuration not stated) stands 1.28%; under `O=c1oc(-c2ccccc2NS(=O)(=O)c2ccc(Cl)cc2)nc2ccccc12`, 6.47%; under `CCN(Cc1ccncc1)C(=S)Nc1ccccc1C`, -14.3%. As to `CC(C)COc1ccc(C(=O)OCC(=O)NCCC2=CCCCC2)cc1`, the inhibition (viability loss, TRAIL sensitization) is -6.49%. The same measure for `C=CC(COCc1ccccc1)N(CC(=O)OC)S(=O)(=O)c1cc(Br)ccc1OC` (configuration not stated): 2.56%; for `COc1ccc(C2=Nc3cc(C)ccc3OC2)cc1`: 58.6% (active).

With `CN(C(=O)CSc1nnc(-c2ccc3c(c2)OCO3)o1)C1CCS(=O)(=O)C1` (configuration not stated), the inhibition (viability loss, TRAIL sensitization) was -7.74%. Under `O=C(CSC(=S)N1CCOCC1)c1ccccc1` stands 57.5% (active). For `COc1ccc(N2CCN(C(=O)C3CCN(S(=O)(=O)c4ccc(C)cc4)CC3)CC2)cc1`, the inhibition (viability loss, TRAIL sensitization) was -4.63%. As for `CCCC(=O)Nc1ccc(C(=O)N/N=C/c2ccc[nH]2)cc1`, the inhibition (viability loss, TRAIL sensitization) was 93.8% (active). Under `CC(C)=CCC/C(C)=C/C(=O)O` stands -7.95%; under `CS(=O)(=O)c1cccc(-c2ccc3nncn3c2)c1`, 1.26%; under `O=c1c(-c2ccc(Cl)cc2)[n+]([O-])c2ccccc2n1OCc1nc2ccccc2[nH]1`, -24.1%.

As for `Cc1cc([N+](=O)[O-])c(=O)[nH]c1C`, the inhibition (viability loss, TRAIL sensitization) is 16.2%.

For the molecule `Cc1noc(C)c1COC(=O)COc1ccc(-c2ccccc2)cc1`, the inhibition (viability loss, TRAIL sensitization) was -21.6%. In the case of `Cc1cc(C(=O)NCCc2ccc(Cl)cc2)c(C)o1`, the inhibition (viability loss, TRAIL sensitization) was -14.9%. The same measure for `CCOC(=O)N1CCN(S(=O)(=O)c2ccc(C(=O)Nc3ccc(F)cc3F)cc2)CC1`: 4.58%; for `C/C(=N\NC(=O)c1cc(-c2ccc(O)cc2)nc2ccccc12)c1cccnc1`: 3.5%; for `Cc1cc(C)n(C(=O)CCNC(=O)c2ccccc2Cl)n1`: 4.1%.

In the case of `c1ccc2[nH]c(-c3nc4ccccc4[nH]3)nc2c1`, the inhibition (viability loss, TRAIL sensitization) is 69.4% (active). With `Cc1ccc(S(=O)(=O)/N=C(\CN2CCOCC2)N2CCOCC2)cc1`, the inhibition (viability loss, TRAIL sensitization) was -0.117%.

As for `C=CCN(c1ccc(C(=O)Nc2cc(C)cc(C)c2)cc1)S(C)(=O)=O`, the inhibition (viability loss, TRAIL sensitization) was -8.04%. The same measure for `CCc1nc2ccc(C(=O)Nc3cccc(OC)c3)cn2c1N(CCC(C)C)CCN(C)C`: 15.5%; for `Cc1ccc(-c2nc3ccc(Br)cn3c2Cc2ccccc2C(F)(F)F)cc1`: 12.7%; for `COc1ccc(-c2nc(-c3ccccc3)no2)c(OC)c1`: 83% (active). In the case of `CC1=NNC(=O)C1CCC(=O)N/N=C\c1cccc(Cl)c1` (configuration not stated), the inhibition (viability loss, TRAIL sensitization) was -5.29%.

For `Cc1nn(Cc2ccc(C(=O)N3N=C(C(F)F)CC3(O)C(F)F)cc2)c(C)c1[N+](=O)[O-]` (configuration not stated), the inhibition (viability loss, TRAIL sensitization) was 0.592%. For the molecule `Cc1nc2ccccc2n1C(=O)N1CCOCC1`, the inhibition (viability loss, TRAIL sensitization) is -8.36%. Regarding `O=C(NCCCN1CCCCC1)C1CC(=O)N(CCc2ccccc2)C1` (configuration not stated), the inhibition (viability loss, TRAIL sensitization) was 1%. The same measure for `CN(C)C(=O)c1cccc(-c2cnc3c(NC=O)cc(-c4ccc(F)cc4)cn23)c1`: 16.1%; for `Cc1ccc(NC(=O)CCC(=O)N2CCC(c3ccccc3)=N2)cc1S(=O)(=O)N1CCCCC1`: 18.8%; for `OC1CN=C2Sc3ccccc3N2C1` (configuration not stated): -13.7%. The same measure for `COc1cccc(/C=N/Nc2cc(C)nc(-c3ccccc3O)n2)c1O`: 56.9% (active); for `Cc1c(CNCCc2ccccc2)c(C(=O)O)c(C)n1-c1ccccc1`: -25.6%; for `CCOc1cccc(/C=C/c2ccc3ccccc3n2)c1OC(C)=O`: 47.3%. Under `CC(=O)[C@@]12O[C@@H]1C[C@H]1[C@@H]3CC[C@H]4C[C@@H](O)CC[C@]4(C)[C@H]3CC[C@@]12C` stands 0.527%; under `CCOc1ccc(NC(=O)C2CCCN(C(=O)Nc3ccccc3)C2)cc1` (configuration not stated), -15.9%.

On to `O=C(/C=C/c1ccc2c(c1)OCCO2)c1ccc(O)cc1`, for which the inhibition (viability loss, TRAIL sensitization) is 58.1% (active). The same measure for `COCCCNC(=O)c1cccc2c(-c3ccc(O)c(OC)c3)coc12`: 14.2%; for `O=C(NCCc1ccccn1)c1cc(-c2ccc(Cl)cc2)nc2ccccc12`: 7.97%; for `Cc1cc(Cl)c(S(=O)(=O)Nc2ccc3c(c2)OCCO3)cc1OCC(N)=O`: 1.34%. Under `Cc1ccc([N+](=O)[O-])cc1S(=O)(=O)N1CCCN(C)CC1` stands 1.18%; under `C=CCNC(=O)c1ccc2c3n(nc2c1)-c1ccc(C)cc1CO3`, 47.7%. The same measure for `O=C(NC1=CC(=O)c2ccccc2C1=O)c1ccccc1`: 94.6% (active); for `CCOc1ccc2nc(N3CCCN(C(=O)Nc4ccccc4C)CC3)c(C#N)cc2c1`: 4.35%. Take `Cc1csc(SCC(=O)Nc2ccc(C)c(S(=O)(=O)N(C)C)c2)n1`: the inhibition (viability loss, TRAIL sensitization) is 1.13%. Under `CCCCc1c(-c2ccc(Cl)cc2)ncn1CCc1ccccc1OC` stands 31.8%. The same measure for `CCOC(=O)C1=C(C)NC(C)=C(C(=O)OCC)C1C1=COCCO1`: -19.1%; for `CCc1ccc(CNC(=O)C2CCN(c3nnc(C)c4c(C)n(-c5ccc(C)cc5)nc34)CC2)cc1`: 84.7% (active); for `O=C(CCCCCCCC(=O)N1CCCCC1)N1CCCCC1`: 1.6%. Under `COc1cc(C)c(CN2CCN(C(=O)CCC(=O)c3ccc(C)s3)CC2)cc1OC` stands 16.8%; under `CCCOC1CCCN(Cc2cn(C)nc2-c2ccccc2F)C1` (configuration not stated), 3.04%.

`N#Cc1ccc(C(=O)Nc2nc(-c3cccs3)c(C(=O)C(F)(F)F)s2)cc1`: the inhibition (viability loss, TRAIL sensitization) is 53.5% (active). The same measure for `COCCNC(=O)CN(C(=O)CCC(=O)Nc1cc(C)on1)c1ccc(C)cc1C`: 12.5%; for `Cc1nnc(SC(C(=O)Nc2cc(Cl)cc(Cl)c2)c2ccccc2)[nH]c1=O` (configuration not stated): -3.74%; for `O=C(NNc1c2ccccc2nc2ccccc12)c1cc2ccccc2cc1O`: 11.6%.

In the case of `Cc1ccc(NC(=O)N2CCC(C(=O)NCc3ccc(F)cc3)CC2)cc1`, the inhibition (viability loss, TRAIL sensitization) is 1.96%. With `COC(=O)[C@@]12C[C@@H](CC(=O)N3CCCCC3)C(=O)N(Cc3ccc4c(c3)OCO4)C1=CCC(C)(C)C2`, the inhibition (viability loss, TRAIL sensitization) is -12.6%. The same measure for `Cc1ccc(OCCNC(=O)CN2C(=O)NC3(CCCC3)C2=O)cc1`: -18.7%; for `O=c1c2cc(-c3ccccc3)sc2nc2n1N=C(c1cccs1)CS2`: 56.6% (active); for `O=C(NCc1ccccc1)C1C(=O)N(Cc2ccccc2)C(=O)C1C1(O)CCCC1` (configuration not stated): -9.54%. Under `CN(CC(=O)Nc1c(Cl)cccc1Cl)C(=O)c1ccncc1` stands -1.41%; under `CCOC(=O)c1c(Cc2ccc(Cl)cc2)c[nH]c1C`, -5.16%; under `CCOC(=O)/C(=C\c1ccc([N+](=O)[O-])cc1)C(=O)c1cc(C(C)=O)c(Nc2ccccc2)s1`, 85.2% (active). The same measure for `O=C(Cn1c2[n+](c3ccc(C(F)(F)F)cc31)CCCCC2)Nc1c(F)cccc1F`: 3.77%. With `Cc1ccc(C(=O)O/N=C(\N)c2ccccn2)cc1Cl`, the inhibition (viability loss, TRAIL sensitization) was 74.5% (active). Under `CCN(CC(=O)Nc1ccc(C)c(S(=O)(=O)N(C)C)c1)Cc1ccccc1` stands 9.33%; under `NC(N)=N/N=C/c1ccc(OCc2ccc(Cl)cc2Cl)cc1`, 50.1% (active). Under `CCOCCCN(C(=O)Cn1nnc(-c2ccc(OC)c(OC)c2)n1)C(CC)C(=O)NC1CCCC1` (configuration not stated) stands -5.95%; under `CCOC(=O)C/C(C)=N\Nc1ccc([N+](=O)[O-])cc1[N+](=O)[O-]`, -7.23%; under `O=C(Nc1ccc2c(c1)OCCO2)C(C1CC1)N1CCC(Cc2ccccc2)CC1` (configuration not stated), 1.75%. As to `CCOc1ccc(C(C)=O)cc1COC(=O)c1cnc(Cl)c(Cl)c1`, the inhibition (viability loss, TRAIL sensitization) is 64.1% (active).

In the case of `C/C(=N\NC(=O)c1ccc(C)cc1)C1C(=O)c2ccccc2C1=O`, the inhibition (viability loss, TRAIL sensitization) was 8.6%.

In the case of `COc1cccc(NC(=O)CN(C)CC(=O)c2c(N)n(Cc3ccccc3)c(=O)n(C)c2=O)c1`, the inhibition (viability loss, TRAIL sensitization) was -2.67%.

These data come from PubChem BioAssay AID624354 (Sanford-Burnham Center for Chemical Genomics, 2012).
